This is an account of results in ChEMBL document CHEMBL1961873, “Compounds: GSK PKIS; Assays: Nanosyn kinase panel” (2012).

Usually inhibition stands for the relative decrease from the control value, in per cent.

In assay [1] the target is T1, Mitogen-activated protein kinase 12 (Homo sapiens) (UniProt P53778).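 Also: values are averaged p38gamma kinase inhibition readings, compounds tested at 1 µM.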
T1 sequence (whole entry): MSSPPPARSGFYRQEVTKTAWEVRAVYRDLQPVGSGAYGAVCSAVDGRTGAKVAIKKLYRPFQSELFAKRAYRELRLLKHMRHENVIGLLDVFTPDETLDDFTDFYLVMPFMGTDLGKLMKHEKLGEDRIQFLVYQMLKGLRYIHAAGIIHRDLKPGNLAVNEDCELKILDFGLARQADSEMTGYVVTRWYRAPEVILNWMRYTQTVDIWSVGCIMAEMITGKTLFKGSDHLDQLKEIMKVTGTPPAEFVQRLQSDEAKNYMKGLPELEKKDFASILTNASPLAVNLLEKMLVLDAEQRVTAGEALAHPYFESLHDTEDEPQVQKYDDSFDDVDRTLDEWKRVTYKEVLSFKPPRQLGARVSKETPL
As to conditions: at 1 µM.

The target of assay [2] is SRSF protein kinase 1 (Homo sapiens) (UniProt Q96SB4). As to conditions: at 0.1 µM.
Chain of SRSF protein kinase 1 (Homo sapiens) (Q96SB4 whole entry): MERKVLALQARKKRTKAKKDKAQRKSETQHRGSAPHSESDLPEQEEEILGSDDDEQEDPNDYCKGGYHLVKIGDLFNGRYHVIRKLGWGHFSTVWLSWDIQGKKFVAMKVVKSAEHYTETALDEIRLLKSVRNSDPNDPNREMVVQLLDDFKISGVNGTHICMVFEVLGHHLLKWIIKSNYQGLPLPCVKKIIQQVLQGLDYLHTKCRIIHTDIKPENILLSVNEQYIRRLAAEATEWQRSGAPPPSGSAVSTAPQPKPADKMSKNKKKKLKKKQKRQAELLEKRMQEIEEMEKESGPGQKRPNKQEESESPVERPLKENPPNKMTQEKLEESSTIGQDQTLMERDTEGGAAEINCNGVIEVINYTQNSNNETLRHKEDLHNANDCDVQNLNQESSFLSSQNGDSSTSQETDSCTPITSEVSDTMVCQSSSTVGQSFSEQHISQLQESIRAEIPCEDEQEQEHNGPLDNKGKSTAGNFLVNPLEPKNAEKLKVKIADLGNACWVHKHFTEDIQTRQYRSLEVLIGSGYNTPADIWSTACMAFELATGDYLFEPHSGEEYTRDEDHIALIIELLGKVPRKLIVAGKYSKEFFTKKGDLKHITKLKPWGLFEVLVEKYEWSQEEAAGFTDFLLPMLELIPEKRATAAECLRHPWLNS
For assay [3] the target is unchanged. As to conditions: at 1 µM.
For assay [4], the target named is Phosphatidylinositol 4,5-bisphosphate 3-kinase catalytic subunit alpha isoform (Homo sapiens) (UniProt P42336). As to conditions: at 0.1 µM.
Chain of Phosphatidylinositol 4,5-bisphosphate 3-kinase catalytic subunit alpha isoform (Homo sapiens) (P42336 whole entry, canonical isoform): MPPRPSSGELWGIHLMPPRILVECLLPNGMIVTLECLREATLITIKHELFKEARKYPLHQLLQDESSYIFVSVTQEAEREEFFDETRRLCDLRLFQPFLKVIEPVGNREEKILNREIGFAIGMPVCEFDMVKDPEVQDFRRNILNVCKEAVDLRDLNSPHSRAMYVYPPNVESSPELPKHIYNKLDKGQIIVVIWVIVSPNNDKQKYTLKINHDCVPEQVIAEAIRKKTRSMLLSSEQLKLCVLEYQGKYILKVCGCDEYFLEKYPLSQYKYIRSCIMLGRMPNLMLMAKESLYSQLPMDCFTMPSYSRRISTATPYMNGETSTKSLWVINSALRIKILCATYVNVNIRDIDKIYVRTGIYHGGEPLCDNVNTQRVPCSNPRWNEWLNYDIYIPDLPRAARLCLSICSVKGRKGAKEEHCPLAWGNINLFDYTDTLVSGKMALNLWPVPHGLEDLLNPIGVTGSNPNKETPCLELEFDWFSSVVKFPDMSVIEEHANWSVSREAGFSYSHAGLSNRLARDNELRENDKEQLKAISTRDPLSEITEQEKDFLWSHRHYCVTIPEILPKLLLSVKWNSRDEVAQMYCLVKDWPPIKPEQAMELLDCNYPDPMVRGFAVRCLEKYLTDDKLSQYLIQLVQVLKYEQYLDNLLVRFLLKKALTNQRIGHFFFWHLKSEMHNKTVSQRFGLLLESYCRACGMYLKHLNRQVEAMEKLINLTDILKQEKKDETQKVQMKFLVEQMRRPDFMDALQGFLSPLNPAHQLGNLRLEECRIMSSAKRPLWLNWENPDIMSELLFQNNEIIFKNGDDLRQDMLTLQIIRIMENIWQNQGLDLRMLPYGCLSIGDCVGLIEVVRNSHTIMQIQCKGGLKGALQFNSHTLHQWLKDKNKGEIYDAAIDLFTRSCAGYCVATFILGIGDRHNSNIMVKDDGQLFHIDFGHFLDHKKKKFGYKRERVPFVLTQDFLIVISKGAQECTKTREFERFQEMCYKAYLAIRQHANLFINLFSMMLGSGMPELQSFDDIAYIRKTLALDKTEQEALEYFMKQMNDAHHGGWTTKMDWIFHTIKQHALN
Assay [5] shares this target. As to conditions: at 1 µM.
Assay [6] has as its target T2, Phosphatidylinositol 4,5-bisphosphate 3-kinase catalytic subunit delta isoform (Homo sapiens) (UniProt O00329).
T2 sequence (whole entry): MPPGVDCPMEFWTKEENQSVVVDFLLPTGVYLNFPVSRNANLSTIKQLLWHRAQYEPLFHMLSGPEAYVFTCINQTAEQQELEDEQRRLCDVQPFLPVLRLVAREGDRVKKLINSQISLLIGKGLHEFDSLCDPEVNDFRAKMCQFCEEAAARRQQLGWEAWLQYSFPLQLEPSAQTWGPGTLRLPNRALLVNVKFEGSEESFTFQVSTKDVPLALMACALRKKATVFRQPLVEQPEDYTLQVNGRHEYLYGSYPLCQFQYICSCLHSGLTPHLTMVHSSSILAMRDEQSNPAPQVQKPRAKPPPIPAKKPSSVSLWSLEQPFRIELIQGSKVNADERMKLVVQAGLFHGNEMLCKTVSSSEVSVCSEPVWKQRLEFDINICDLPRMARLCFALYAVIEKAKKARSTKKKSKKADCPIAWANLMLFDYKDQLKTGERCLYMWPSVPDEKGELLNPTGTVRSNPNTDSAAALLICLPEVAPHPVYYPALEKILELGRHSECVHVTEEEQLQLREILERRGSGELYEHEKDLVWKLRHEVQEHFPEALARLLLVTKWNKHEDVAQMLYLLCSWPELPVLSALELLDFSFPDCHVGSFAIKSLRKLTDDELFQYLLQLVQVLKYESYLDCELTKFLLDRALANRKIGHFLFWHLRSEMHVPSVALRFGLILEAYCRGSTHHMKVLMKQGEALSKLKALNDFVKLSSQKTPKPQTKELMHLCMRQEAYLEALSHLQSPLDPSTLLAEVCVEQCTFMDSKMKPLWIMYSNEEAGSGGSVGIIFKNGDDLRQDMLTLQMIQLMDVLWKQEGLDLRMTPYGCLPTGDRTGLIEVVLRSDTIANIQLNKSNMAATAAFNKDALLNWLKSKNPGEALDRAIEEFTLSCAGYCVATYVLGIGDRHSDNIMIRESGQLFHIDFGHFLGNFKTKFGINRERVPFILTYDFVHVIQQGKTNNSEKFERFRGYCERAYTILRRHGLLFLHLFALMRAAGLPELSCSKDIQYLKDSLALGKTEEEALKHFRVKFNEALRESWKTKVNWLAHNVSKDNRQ
As to conditions: at 0.1 µM.

The target of assay [7] is T2, Phosphatidylinositol 4,5-bisphosphate 3-kinase catalytic subunit delta isoform (Homo sapiens). As to conditions: at 1 µM.
Assay [8] concerns the target Phosphatidylinositol 4-kinase beta (Homo sapiens) (UniProt Q9UBF8). As to conditions: at 0.1 µM.
The target is the same in assay [9]. As to conditions: at 1 µM.
For assay [10], the target named is Sphingosine kinase 1 (Homo sapiens) (UniProt Q9NYA1). As to conditions: at 0.1 µM.
Chain of Sphingosine kinase 1 (Homo sapiens) (Q9NYA1 whole entry): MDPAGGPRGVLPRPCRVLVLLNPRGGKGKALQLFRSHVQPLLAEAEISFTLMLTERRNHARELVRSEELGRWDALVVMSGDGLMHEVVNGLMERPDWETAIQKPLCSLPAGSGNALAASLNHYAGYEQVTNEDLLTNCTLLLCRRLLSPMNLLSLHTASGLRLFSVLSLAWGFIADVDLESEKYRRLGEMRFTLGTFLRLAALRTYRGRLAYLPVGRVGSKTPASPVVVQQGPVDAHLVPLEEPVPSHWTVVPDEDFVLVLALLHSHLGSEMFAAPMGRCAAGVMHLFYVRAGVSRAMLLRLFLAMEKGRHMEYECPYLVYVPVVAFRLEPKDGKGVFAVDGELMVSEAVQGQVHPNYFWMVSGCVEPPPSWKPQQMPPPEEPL
Assay [11] has the same target. As to conditions: at 1 µM.
Assay [12] concerns the target T3, Sphingosine kinase 2 (Homo sapiens) (UniProt Q9NRA0).
T3 sequence (whole entry): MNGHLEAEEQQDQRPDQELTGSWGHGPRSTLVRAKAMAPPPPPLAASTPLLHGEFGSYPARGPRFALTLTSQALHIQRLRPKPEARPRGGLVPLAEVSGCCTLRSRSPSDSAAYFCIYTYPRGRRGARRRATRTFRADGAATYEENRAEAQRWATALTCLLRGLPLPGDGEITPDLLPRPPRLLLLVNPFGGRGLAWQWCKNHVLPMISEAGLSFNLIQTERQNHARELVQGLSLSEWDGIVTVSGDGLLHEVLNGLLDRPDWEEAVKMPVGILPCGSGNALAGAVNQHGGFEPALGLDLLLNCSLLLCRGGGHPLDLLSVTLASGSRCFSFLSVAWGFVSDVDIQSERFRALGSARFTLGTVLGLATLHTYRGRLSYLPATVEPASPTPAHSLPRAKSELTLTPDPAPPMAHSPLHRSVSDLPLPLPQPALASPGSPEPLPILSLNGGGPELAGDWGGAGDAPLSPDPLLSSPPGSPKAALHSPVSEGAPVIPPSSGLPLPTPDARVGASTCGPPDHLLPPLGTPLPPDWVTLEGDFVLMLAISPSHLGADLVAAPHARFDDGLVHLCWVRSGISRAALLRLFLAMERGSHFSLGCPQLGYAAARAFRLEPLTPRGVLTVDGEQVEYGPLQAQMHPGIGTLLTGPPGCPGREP
As to conditions: at 0.1 µM.

In assay [13] the target is T3, Sphingosine kinase 2 (Homo sapiens). As to conditions: at 1 µM.
For assay [14], the target named is Casein kinase II subunit alpha (Homo sapiens) (UniProt P68400). As to conditions: at 0.1 µM.
Chain of Casein kinase II subunit alpha (Homo sapiens) (P68400 whole entry, looked up): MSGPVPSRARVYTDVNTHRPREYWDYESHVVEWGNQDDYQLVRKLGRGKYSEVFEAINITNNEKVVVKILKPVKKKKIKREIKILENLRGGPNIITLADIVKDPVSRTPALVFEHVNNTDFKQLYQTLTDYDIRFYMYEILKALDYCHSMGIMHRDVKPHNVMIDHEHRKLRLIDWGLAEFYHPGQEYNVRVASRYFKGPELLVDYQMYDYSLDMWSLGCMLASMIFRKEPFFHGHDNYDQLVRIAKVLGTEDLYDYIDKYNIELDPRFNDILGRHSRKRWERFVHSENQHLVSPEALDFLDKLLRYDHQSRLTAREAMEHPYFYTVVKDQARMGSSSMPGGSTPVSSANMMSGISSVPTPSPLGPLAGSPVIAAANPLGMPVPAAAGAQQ
Assay [15] has the same target. As to conditions: at 1 µM.
Assay [16] concerns the target T4, Inhibitor of nuclear factor kappa-B kinase subunit alpha (Homo sapiens) (UniProt O15111).
T4 sequence (whole entry): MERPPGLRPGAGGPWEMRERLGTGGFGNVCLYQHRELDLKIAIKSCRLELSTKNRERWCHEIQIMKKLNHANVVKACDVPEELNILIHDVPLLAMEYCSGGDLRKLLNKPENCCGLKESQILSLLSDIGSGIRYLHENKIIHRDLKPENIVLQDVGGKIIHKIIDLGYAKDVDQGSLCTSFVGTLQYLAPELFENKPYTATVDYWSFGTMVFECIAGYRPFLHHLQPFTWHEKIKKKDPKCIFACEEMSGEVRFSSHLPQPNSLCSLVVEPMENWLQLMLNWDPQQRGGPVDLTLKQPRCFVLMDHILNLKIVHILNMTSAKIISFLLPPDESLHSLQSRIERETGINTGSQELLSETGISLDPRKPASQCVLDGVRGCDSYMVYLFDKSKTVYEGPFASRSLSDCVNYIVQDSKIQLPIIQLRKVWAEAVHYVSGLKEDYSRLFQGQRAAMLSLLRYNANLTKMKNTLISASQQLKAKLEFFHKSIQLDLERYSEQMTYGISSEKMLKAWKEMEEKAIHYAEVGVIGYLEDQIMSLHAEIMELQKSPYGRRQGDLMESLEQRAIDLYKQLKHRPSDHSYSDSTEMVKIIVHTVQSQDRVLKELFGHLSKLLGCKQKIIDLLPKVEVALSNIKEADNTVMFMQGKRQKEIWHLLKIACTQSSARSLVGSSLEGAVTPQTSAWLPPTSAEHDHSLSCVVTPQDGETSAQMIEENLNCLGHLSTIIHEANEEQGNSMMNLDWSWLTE
As to conditions: at 0.1 µM.

Assay [17] deals with T4, Inhibitor of nuclear factor kappa-B kinase subunit alpha (Homo sapiens). As to conditions: at 1 µM.
Assay [18] has as its target T5, Inhibitor of nuclear factor kappa-B kinase subunit beta (Homo sapiens) (UniProt O14920).
T5 sequence (whole entry): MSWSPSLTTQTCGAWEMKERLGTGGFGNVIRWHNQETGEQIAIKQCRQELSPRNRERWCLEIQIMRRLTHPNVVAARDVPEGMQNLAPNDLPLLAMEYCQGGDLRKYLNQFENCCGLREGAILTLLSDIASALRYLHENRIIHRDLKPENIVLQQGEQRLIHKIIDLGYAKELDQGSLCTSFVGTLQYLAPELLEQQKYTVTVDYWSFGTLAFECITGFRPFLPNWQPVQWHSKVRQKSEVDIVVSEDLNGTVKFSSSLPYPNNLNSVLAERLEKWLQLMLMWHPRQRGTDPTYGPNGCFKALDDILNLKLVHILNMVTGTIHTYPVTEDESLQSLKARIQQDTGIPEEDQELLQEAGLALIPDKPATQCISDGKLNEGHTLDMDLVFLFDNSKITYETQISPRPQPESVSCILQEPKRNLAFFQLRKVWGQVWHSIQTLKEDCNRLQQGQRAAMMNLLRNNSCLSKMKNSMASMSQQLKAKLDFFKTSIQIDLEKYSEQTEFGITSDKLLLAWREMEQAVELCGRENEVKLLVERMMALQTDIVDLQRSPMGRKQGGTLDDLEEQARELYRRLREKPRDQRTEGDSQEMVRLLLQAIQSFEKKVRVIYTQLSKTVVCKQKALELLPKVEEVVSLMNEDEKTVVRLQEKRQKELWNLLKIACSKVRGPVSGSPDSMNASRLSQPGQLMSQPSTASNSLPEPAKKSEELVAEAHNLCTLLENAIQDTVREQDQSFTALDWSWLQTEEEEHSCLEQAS
As to conditions: at 0.1 µM.

The target of assay [19] is T5, Inhibitor of nuclear factor kappa-B kinase subunit beta (Homo sapiens). As to conditions: at 1 µM.
For assay [20], the target named is T6, Inhibitor of nuclear factor kappa-B kinase subunit epsilon (Homo sapiens) (UniProt Q14164).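 Also: mean inhibition of IKKε reported, from the GSK PKIS dataset.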
T6 sequence (whole entry): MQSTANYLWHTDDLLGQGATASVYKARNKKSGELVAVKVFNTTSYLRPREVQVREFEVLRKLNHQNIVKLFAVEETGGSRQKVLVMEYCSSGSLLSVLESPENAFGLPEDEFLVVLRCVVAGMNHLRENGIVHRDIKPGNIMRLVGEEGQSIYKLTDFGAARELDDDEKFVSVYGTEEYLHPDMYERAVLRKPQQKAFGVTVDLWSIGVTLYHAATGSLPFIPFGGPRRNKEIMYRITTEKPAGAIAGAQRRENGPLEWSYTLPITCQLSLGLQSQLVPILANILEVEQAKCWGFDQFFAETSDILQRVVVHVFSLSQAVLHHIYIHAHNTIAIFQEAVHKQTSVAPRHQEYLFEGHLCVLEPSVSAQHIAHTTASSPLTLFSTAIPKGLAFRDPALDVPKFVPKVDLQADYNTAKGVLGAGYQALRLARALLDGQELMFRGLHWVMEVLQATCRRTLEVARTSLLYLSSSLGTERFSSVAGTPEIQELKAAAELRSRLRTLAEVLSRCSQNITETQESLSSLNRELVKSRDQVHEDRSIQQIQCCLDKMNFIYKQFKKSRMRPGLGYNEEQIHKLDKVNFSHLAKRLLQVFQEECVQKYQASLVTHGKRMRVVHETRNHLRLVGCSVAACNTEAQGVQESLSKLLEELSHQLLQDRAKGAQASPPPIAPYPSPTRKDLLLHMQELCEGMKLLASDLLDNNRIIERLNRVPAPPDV
As to conditions: at 0.1 µM.

Chain of Phosphatidylinositol 4-kinase beta (Homo sapiens) (Q9UBF8 2-816 limits assumed): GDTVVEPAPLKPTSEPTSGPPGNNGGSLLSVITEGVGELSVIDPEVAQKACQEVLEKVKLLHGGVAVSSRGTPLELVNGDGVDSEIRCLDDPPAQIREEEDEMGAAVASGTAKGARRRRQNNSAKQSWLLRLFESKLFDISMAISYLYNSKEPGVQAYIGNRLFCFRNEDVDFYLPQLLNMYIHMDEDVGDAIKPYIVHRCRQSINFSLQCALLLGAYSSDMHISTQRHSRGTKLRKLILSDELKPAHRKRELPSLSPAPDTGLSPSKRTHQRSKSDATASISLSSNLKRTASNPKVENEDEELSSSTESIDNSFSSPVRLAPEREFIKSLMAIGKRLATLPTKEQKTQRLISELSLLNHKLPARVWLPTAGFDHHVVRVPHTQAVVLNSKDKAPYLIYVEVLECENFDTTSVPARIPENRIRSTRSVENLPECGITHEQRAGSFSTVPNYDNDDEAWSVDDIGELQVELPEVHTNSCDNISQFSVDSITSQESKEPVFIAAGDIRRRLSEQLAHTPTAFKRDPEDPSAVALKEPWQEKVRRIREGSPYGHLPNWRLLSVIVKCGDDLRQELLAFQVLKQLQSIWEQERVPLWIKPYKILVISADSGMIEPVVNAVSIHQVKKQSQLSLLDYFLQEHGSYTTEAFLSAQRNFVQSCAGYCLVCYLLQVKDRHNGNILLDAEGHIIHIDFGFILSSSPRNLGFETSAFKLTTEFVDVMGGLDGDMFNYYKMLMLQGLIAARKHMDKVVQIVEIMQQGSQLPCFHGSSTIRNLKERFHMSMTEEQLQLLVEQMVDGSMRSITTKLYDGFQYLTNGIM

Take `COC(=O)Nc1nc2ccc(Sc3ccc(NC(=O)Nc4cc(C(F)(F)F)ccc4F)cc3)cc2[nH]1`: the inhibition is 2.22% in [1]; -1.15% in assay [2]; -0.09% in assay [3]; -1.35% in assay [4]; 8.27% in assay [5]; 0.7% in assay [6]. Further, the inhibition in [7] was 10.2%; in assay [8], 1.21%; in assay [9] it was -4.04%; in assay [10], 0.39%; in assay [11], 4.23%; in assay [12], -0.54%. Further, the inhibition in assay [13] is -0.1%; in assay [14] it was 2.02%; in assay [15], 6.92%; in [16], 2.75%; in [17] it was -2%; in assay [18], -0.76%. Further, the inhibition in [19] is -1.08%; in assay [20], -0.58%.
With `Fc1ccc(-c2ncn(CCCN3CCOCC3)c2-c2ccncc2)cc1`, the inhibition was 0.4% in assay [1]; 0.27% in assay [2]; -5.35% in [3]; -0.43% in assay [4]; 0.51% in assay [5]; 1.59% in [6]. In addition, the inhibition in assay [7] was 2.95%; in assay [8], -1.68%; in assay [9] it was -0.65%; in assay [10], 1.13%; in assay [11], -2.07%; in assay [12] it was -0.81%. Besides, the inhibition in assay [13] was -0.25%; in [14], -2.49%; in [15], -6%; in assay [17], -8.87%; in assay [18] it was 7.22%; in [19] it was 3.34%. In [20], the inhibition turned out to be 4.58%.
As to `CCc1nccc2c1nc(-c1nonc1N)n2CC`, the inhibition in [1] is 3.91%; in assay [2], -2.2%; in assay [3], -4.41%; in assay [4] it was -0.95%; in assay [5] it was 1.38%; in assay [6] it was 1.47%. Further, the inhibition in [7] is 4.23%; in assay [8] it was -3.69%; in assay [9], 1.82%; in assay [10], 0%; in [11] it was -1.61%; in [12] it was 1.28%. Also, the inhibition in assay [13] was 1.35%; in [14], 0.7%; in assay [15] it was -1.05%; in assay [16], 2.04%; in assay [17], -4.71%; in [18], 0.02%. Also, the inhibition is -1.22% in [19] and 0.57% in assay [20].
